The text below walks through data of PubChem BioAssay AID1745848 (National Center for Advancing Translational Sciences (NCATS), 2022).

SMILES strings stand for the structures. Among all 2,100 compounds or so, about 940 (45%) were called active. Another 48% or so got no clear call; they are omitted. So high a share suggests a set chosen from earlier hits. Some of the results follow. Unmarked numbers belong to inactive results. Calls come from the whole dose curve; as a rule, active = well fitted inhibition curve with a large enough effect; inconclusive = small, poorly fitted or top-dose-only effect; inactive = no such curve, though single readings can be large or run the other way.
Potency is the fitted concentration of half-maximal effect.

This assay can be described thus: Confirmatory qHTS for Inhibitors of ATXN expression.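 For activity change, negative = inhibition: 0% = DMSO vehicle wells and -100% = medium-only wells without cells.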 Note: nearly all actives have a fitted effect of over 65% in size. The following applies: ATXN2-luciferase reporter cells, luminescence, 24 h; series mostly up to 11.5 µM; activity change, negative = inhibition: at the top concentration. The text has this: PI: Daniel Scoles Ph.D. University of Utah School of Medicine, Salt Lake City, Utah MLPCN Grant: NS073009 Spinocerebellar ataxia type 2 (SCA2) is a multisystem neurodegenerative disease caused by a dominantly acting mutation leading to expansion of a polyQ domain in the ataxin-2 protein (ATXN2). SCA2 patients develop progressive ataxia and later lose function in other neuronal systems. Prominent parkinsonian signs develop in some patients. Like many neurodegenerative disorders, no symptomatic or disease-modifying treatments are known. The primary objective of the proposed research is to identify compounds inhibiting ATXN2 expression and to test them for efficacy in SCA2 mouse models. We have developed a cell-based assay paired with an in vivo mouse model using identical luciferase expression constructs. This approach takes advantage of an ATXN2-luciferase transgene, with the luciferase gene flanked by the upstream and downstream portions of the ATXN2 gene. Here we describe a 5-7 dose quantitative high thoroughput screen (qHTS) for compounds lowering ATXN2 expression. We screened the NIH Molecular Libraries Small Molecule Repository (MLSMR) and NCGC's mechanistically annotated (MIPE) and drug repurposing (NPC) collections of compounds for lowering expression of an ATXN2-luciferase reporter in HEK-293 cells. The assay is a multiplexed cell viability assay to ensure target reduction in the absence of cytotoxicity. Secondary qHTS assays included a CMV-luciferase reporter expressed in HEK-293 cells as well as a biochemical assay using recombinant luciferase to detect inhibitors of the reporter enzyme. Compounds that inhibit ATXN2 expression but is not cytotoxic were selected for confirmatory and secondary screens.
PROTOCOL TABLE (as described by Inglese J, Shamu CE and Guy RK. 2007) SEQUENCE No. (e.g., 1, 2, 3, etc.); PARAMETER (e.g., Cells, Incubation, Reagent, etc.); VALUE; DESCRIPTION. 1; Cells; 4 uL; white, solid bottom, 1536-well Greiner assay plate. 2; Incubation; 2 hr; 37 degree C in 5% humidified CO2. 3; Compounds; 23 nL; Kalypsis pintool (Wako USA) equipped with a 1536-well pin head. 4; Incubation; 24 hr; 37 degree C in 5% humidified CO2. 5; Reagent; 1 uL; Gly-Phe-7-Amino-4-trifluoromethylcoumarin. 6; Incubation; 30 min; 37 degree C in 5% humidified CO2. 7; Detection; Fluorescence; ViewLux plate reader (PerkinElmer). 8; Reagent; 3 uL; SteadyGlo luciferase solution (Promega). 9; Incubation; 5 min; room temperature. 10; Detection; Luminescence; ViewLux plate reader (PerkinElmer). NOTES (numbers refer to Sequence numbers above) 1. […] expressing ATXN2-luciferase reporter were suspended in phenol-red free DMEM and dispensed in assay plates using a Multidrop Combi dispenser (Thermo Fisher Scientific). Wells containing medium only were plated on each plate, and values were used to normalize (100% inhibition) in the luciferase and CellTiter-Fluor assays. 2. Assay plates were incubated. Evaporation was prevented by covering assay plates with metal lids containing holes to allow gas diffusion. 3. Compounds were added in a dose response manner with the final concentrations of 57, 11.4, 2.28, 0.46, 0.091, 0.018, 0.0037 uM. Vehicle-only plates, with DMSO being pin-transferred to columns 5-48, were inserted uniformly at the beginning and the end of each library to monitor and record any shifts in assay performance. 5. 125 uM Gly-Phe-7-Amino-4-trifluoromethylcoumarin (MP Biomedicals) working concentration was used at a final concentration of 25 uM. 7. To assess cell viability; the assay plates were read using the ViewLux high-throughput CCD imager (PerkinElmer), wherein single end-point fluorescence measurement was acquired (excitation 405/10; emission 540/25 nm). 8. Detection reagent SteadyGlo Luciferase (Promega) was added to the assay plate. 10. Luminescence is then measured on the ViewLux imager equipped with a clear emission filter using a 2 sec exposure. […]
In general terms: qHTS replaces the single test concentration by a dilution series.
For the molecule `C/C(=N\NC(=O)c1cc(-c2cccnc2)nc2ccccc12)c1ccc(O)cc1O`, the Potency was 2.51 µM (active).
On to `COc1ccc(CNCC(O)(c2ccc(Cl)cc2)c2ccc(Cl)cc2)cc1OC`, for which the Potency was 3.16 µM (active).
Consider `Cn1cccc1/C=N/N1CCN(Cc2ccccc2Cl)CC1`, for which the “activity change, negative = inhibition” value is -21.1% [at 57.5 µM].
Consider `C/[N+]([O-])=C\c1cccc(OCCN2CCN(c3ncc(C(F)(F)F)cc3Cl)CC2)c1`, for which the “activity change, negative = inhibition” value is -26.9%.
With `Cc1c(OCC(=O)NC2CC(C)(C)NC(C)(C)C2)ccc2c1oc(=O)c1ccccc12`, the Potency is 2.82 µM (active).
Turning to `CN1CCC(N(C)C(=O)c2ccc(Cl)c(S(=O)(=O)N3CCc4ccccc43)c2)CC1`, the “activity change, negative = inhibition” value was -26% [at 57.5 µM].
As for `CCCc1nc(NC2CCCCC2)c(C#N)c2c1COC(C)(C)C2`, the “activity change, negative = inhibition” value was 4.81%.
On to `CCN(CC)CCNC(=O)c1ccc(NC(=O)Cc2cccc3ccccc23)cc1`, for which the Potency is 3.98 µM (active).
Same read-out and setting: the figure for `CCN(CC)CCNC(=O)C1CCN(S(=O)(=O)c2c(C)noc2/C=C/c2ccccc2F)CC1` is 3.16 µM (active).
For the molecule `Cn1c(=O)c2cc(NC(=O)Nc3cccnc3)ccc2n1Cc1ccc(Cl)cc1`, the “activity change, negative = inhibition” value was -17.8% [at 57.5 µM].
With `Cc1ccc(-c2nc3cc(Br)cnc3nc2-c2ccc(C)cc2)cc1`, the “activity change, negative = inhibition” value is -7.66%.
`COc1ccccc1/C=C\C(=O)NCC(=O)N/N=C/c1cccc(OC)c1O`: the Potency was 12.6 µM (active).
On to `CCC(=O)NC(c1ccc(C)cc1)c1cc([N+](=O)[O-])c2cccnc2c1O` (stereo not given), for which the Potency was 6.31 µM (active).
`CCCCCc1ccc(OCCC[n+]2ccccc2)c(CCCCC)c1`: the Potency is 14.1 µM (active).
Take `Cc1ccc(C)c(S(=O)(=O)N2CCN(c3ncnc4sccc34)CC2)c1`: the Potency is 0.631 µM (active).
The same measure, in the same setting: the result for `Cn1c(SCC(=O)N/N=C/c2ccc([N+](=O)[O-])s2)nnc1-c1ccc(Cl)cc1` reads 10 µM (active).
As for `CCCCOc1ccc(C(=O)NNC(=S)NC(=O)CC)cc1`, the Potency was 2.82 µM (active).
`O=C1C=CCC(/C=C/c2ccccc2)O1` (stereo not given): the Potency is 6.31 µM (active).
On to `O=C(NCC1CC1)c1ccc2c(c1)S(=O)(=O)c1cc(Cl)ccc1C2=O`, for which the “activity change, negative = inhibition” value is -23.7%.
With `O=C(N/N=C/c1ccccc1O)C1CCCC1`, the Potency is 28.2 µM (active).
The same measure, in the same setting: the result for `N#C/C(=C\C=C\c1ccccc1[N+](=O)[O-])C(=O)NCc1ccccc1` reads 2.82 µM (active).
With `CCN(CC)CCNC(=O)CCc1c(C)nc2c(c(C)nn2-c2ccc(C)cc2)c1C`, the Potency was 3.16 µM (active).
With `CCCC(=O)NC(c1ccc(OC)cc1)c1ccc2cccnc2c1O` (stereo not given), the Potency is 2.24 µM (active).
On to `CCCCC(=O)NC(c1ccco1)c1cc(Cl)c2cccnc2c1O` (stereo not given), for which the Potency was 3.55 µM (active).
In the case of `N#Cc1ccccc1NC(=O)C1SC(=Nc2ccccc2)C(C(=O)Nc2ccc(Cl)cc2)=C1N` (stereo not given), the “activity change, negative = inhibition” value was -3.14%.
Turning to `Cc1cc(C)c2nc(N(CCCN(C)C)C(=O)c3ccc4c(c3)OCCO4)sc2c1`, the Potency is 28.2 µM (active).
As to `O=C(N/N=C/c1ccccc1O)C1CC(=O)N(c2ccc(Cl)cc2)C1` (stereo not given), the Potency was 1.41 µM (active).
For `CCOC(=O)c1c(NC(=O)C(Sc2ccccc2)c2ccccc2)sc(C(=O)N(C)C)c1C` (stereo not given), the Potency is 25.1 µM (active).
Same read-out and setting: the result for `COC(=O)c1cc(=O)n(CCc2ccc(OC)c(OC)c2)c(=Nc2ccc(F)c(Cl)c2)s1` reads 3.16 µM (active).
Same read-out and setting: the result for `c1ccc(-c2nnc(-c3ccccn3)nc2NC2CCCCC2)cc1` reads 1.12 µM (active); that for `CCN(CC)CCC(=O)Nc1cccc2c1C(=O)c1ccccc1C2=O`, 1.58 µM (active); that for `CCN(CC)S(=O)(=O)c1cccc(NC(=O)Nc2cccc(C(F)(F)F)c2)c1`, 1.78 µM (active).
With `Cc1ccc(F)cc1-c1cc2nc(NCCCN(C)C)n(C)c(=O)c2s1`, the Potency was 17.8 µM (active).
Take `O=C(NN=Cc1c(O)ccc2ccccc12)c1ccc2c(c1)OCO2`: the Potency is 2 µM (active).
Still for that read-out and setting: the result for `O=S(=O)(c1ccc(Cl)cc1)N1CCN(Cc2ccc(O)c3ncccc23)CC1` reads 3.55 µM (active); that for `Cc1[nH]n2c(=O)cc(C(C)(C)C)nc2c1-c1ccccc1`, 7.08 µM (active).
Turning to `Nc1ncn([C@@H]2O[C@H](CO)[C@@H](O)[C@H]2O)c(=O)n1`, the Potency was 3.98 µM (active).
Turning to `Cn1c(=O)c2c(nc(SCCN3CCOCC3)n2Cc2cccc3ccccc23)n(C)c1=O`, the “activity change, negative = inhibition” value is -12.7%.
Regarding `C=CCSc1nc2ccccc2n1C(=O)/C=C/c1ccc(OC)c(OC)c1`, the Potency was 2.82 µM (active).
`COc1ccc2nc(C)cc(NCc3ccc(F)cc3)c2c1`: the Potency was 3.98 µM (active).
Take `Cc1cc(NC(c2cccnc2)c2ccc3cccnc3c2O)no1` (stereo not given): the Potency was 2.82 µM (active).
Same read-out and setting: the result for `CN(c1ccccc1)S(=O)(=O)c1ccc(C(=O)Nc2nnc(-c3ccc(F)cc3)o2)cc1` reads 15.8 µM (active); that for `CCCCCn1c(=N)n(CC(O)COc2ccccc2OC)c2ccccc21` (stereo not given), 2.51 µM (active).
Still for that read-out and setting: the figure for `OC[C@@H]1CN(Cc2ccc(-c3ccccc3)cc2)C[C@H](n2cnc3c(Nc4ccccc4)ncnc32)O1` is 15.8 µM (active).
On to `CCOC(=O)Nc1ccc(N2CCOCC2)c(S(=O)(=O)Nc2ccc(Cl)cc2)c1`, for which the “activity change, negative = inhibition” value was -19.7%.
